molecular target: AgAbp1; test: SPOT peptide array binding signal intensity (averaged, normalized) (arbitrary units (background-subtracted, floor 0; scale differs between SH3 domains)); higher = stronger binding of the SH3 domain to the peptide
Method: (§1)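 GST-tagged SH3 domains from S. cerevisiae (Sc), A. gossypii (Ag), C. albicans (Ca) and S. pombe (Sp) were incubated at 10 ug/ml overnight at 4 C on cellulose SPOT membranes carrying 292 synthetic 15-mer peptides mined from the S. cerevisiae proteome (cysteines replaced by serines). Binding was detected with anti-GST antibody, HRP secondary and chemiluminescence, quantified with Genespotter, and reported as normalized spot intensities averaged over biological replicates.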

Binder	SPOT peptide array binding signal intensity
LASNSPPVYPKRIRH	45

molecular target: AgBbc1; test: as above
Method: as §1

Binder	SPOT peptide array binding signal intensity
LASNSPPVYPKRIRH	18.2

molecular target: AgBem1-D1; test: as above
Method: as §1

Binder	SPOT peptide array binding signal intensity
LASNSPPVYPKRIRH	≤ 0

molecular target: AgBzz1-D1; test: as above
Method: as §1

Binder	SPOT peptide array binding signal intensity
LASNSPPVYPKRIRH	59

molecular target: AgBzz1-D2; test: as above
Method: as §1

Binder	SPOT peptide array binding signal intensity
LASNSPPVYPKRIRH	6

molecular target: AgCyk3; test: as above
Method: as §1

Binder	SPOT peptide array binding signal intensity
LASNSPPVYPKRIRH	≤ 0

molecular target: AgFus1; test: as above
Method: as §1

Binder	SPOT peptide array binding signal intensity
LASNSPPVYPKRIRH	≤ 0

molecular target: AgHof1; test: as above
Method: as §1

Binder	SPOT peptide array binding signal intensity
LASNSPPVYPKRIRH	≤ 0

molecular target: AgHse1; test: as above
Method: as §1

Binder	SPOT peptide array binding signal intensity
LASNSPPVYPKRIRH	3.5

molecular target: AgLsb1; test: as above
Method: as §1

Binder	SPOT peptide array binding signal intensity
LASNSPPVYPKRIRH	2.5

molecular target: AgLsb4; test: as above
Method: as §1

Binder	SPOT peptide array binding signal intensity
LASNSPPVYPKRIRH	196

molecular target: AgMyo5; test: as above
Method: as §1

Binder	SPOT peptide array binding signal intensity
LASNSPPVYPKRIRH	≤ 0

molecular target: AgNbp2; test: as above
Method: as §1

Binder	SPOT peptide array binding signal intensity
LASNSPPVYPKRIRH	≤ 0

molecular target: AgRvs167; test: as above
Method: as §1

Binder	SPOT peptide array binding signal intensity
LASNSPPVYPKRIRH	4.17

molecular target: AgSho1; test: as above
Method: as §1

Binder	SPOT peptide array binding signal intensity
LASNSPPVYPKRIRH	≤ 0

molecular target: AgSla1-D1-D2; test: as above
Method: as §1

Binder	SPOT peptide array binding signal intensity
LASNSPPVYPKRIRH	2

molecular target: AgSla1-D3; test: as above
Method: as §1

Binder	SPOT peptide array binding signal intensity
LASNSPPVYPKRIRH	≤ 0

molecular target: CaAbp1-D1; test: as above
Method: as §1

Binder	SPOT peptide array binding signal intensity
LASNSPPVYPKRIRH	93

molecular target: CaAbp1-D2; test: as above
Method: as §1

Binder	SPOT peptide array binding signal intensity
LASNSPPVYPKRIRH	47.5

molecular target: CaBbc1; test: as above
Method: as §1

Binder	SPOT peptide array binding signal intensity
LASNSPPVYPKRIRH	400

molecular target: CaBem1-D1; test: as above
Method: as §1

Binder	SPOT peptide array binding signal intensity
LASNSPPVYPKRIRH	6

molecular target: CaBzz1-D1; test: as above
Method: as §1

Binder	SPOT peptide array binding signal intensity
LASNSPPVYPKRIRH	165

molecular target: CaBzz1-D2; test: as above
Method: as §1

Binder	SPOT peptide array binding signal intensity
LASNSPPVYPKRIRH	44.8

molecular target: CaCyk3; test: as above
Method: as §1

Binder	SPOT peptide array binding signal intensity
LASNSPPVYPKRIRH	≤ 0

molecular target: CaFus1; test: as above
Method: as §1

Binder	SPOT peptide array binding signal intensity
LASNSPPVYPKRIRH	≤ 0

molecular target: CaHof1; test: as above
Method: as §1

Binder	SPOT peptide array binding signal intensity
LASNSPPVYPKRIRH	0.25

molecular target: CaHse1; test: as above
Method: as §1

Binder	SPOT peptide array binding signal intensity
LASNSPPVYPKRIRH	≤ 0

molecular target: CaLsb1; test: as above
Method: as §1

Binder	SPOT peptide array binding signal intensity
LASNSPPVYPKRIRH	≤ 0

molecular target: CaLsb4; test: as above
Method: as §1

Binder	SPOT peptide array binding signal intensity
LASNSPPVYPKRIRH	771

molecular target: CaMyo5; test: as above
Method: as §1

Binder	SPOT peptide array binding signal intensity
LASNSPPVYPKRIRH	≤ 0

molecular target: CaNbp2; test: as above
Method: as §1

Binder	SPOT peptide array binding signal intensity
LASNSPPVYPKRIRH	≤ 0

molecular target: CaRvs167; test: as above
Method: as §1

Binder	SPOT peptide array binding signal intensity
LASNSPPVYPKRIRH	4.17

molecular target: CaRvs167-3; test: as above
Method: as §1

Binder	SPOT peptide array binding signal intensity
LASNSPPVYPKRIRH	2.25

molecular target: CaSho1; test: as above
Method: as §1

Binder	SPOT peptide array binding signal intensity
LASNSPPVYPKRIRH	3

molecular target: CaSla1-D1-D2; test: as above
Method: as §1

Binder	SPOT peptide array binding signal intensity
LASNSPPVYPKRIRH	56

molecular target: CaSla1-D3; test: as above
Method: as §1

Binder	SPOT peptide array binding signal intensity
LASNSPPVYPKRIRH	≤ 0

molecular target: ScAbp1; test: as above
Method: as §1

Binder	SPOT peptide array binding signal intensity
LASNSPPVYPKRIRH	39.5

molecular target: ScBbc1; test: as above
Method: as §1

Binder	SPOT peptide array binding signal intensity
LASNSPPVYPKRIRH	16.8

molecular target: ScBem1-D1; test: as above
Method: as §1

Binder	SPOT peptide array binding signal intensity
LASNSPPVYPKRIRH	≤ 0

molecular target: ScBzz1-D1; test: as above
Method: as §1

Binder	SPOT peptide array binding signal intensity
LASNSPPVYPKRIRH	≤ 0

molecular target: ScBzz1-D2; test: as above
Method: as §1

Binder	SPOT peptide array binding signal intensity
LASNSPPVYPKRIRH	19

molecular target: ScCyk3; test: as above
Method: as §1

Binder	SPOT peptide array binding signal intensity
LASNSPPVYPKRIRH	1

molecular target: ScFus1; test: as above
Method: as §1

Binder	SPOT peptide array binding signal intensity
LASNSPPVYPKRIRH	≤ 0

molecular target: ScHof1; test: as above
Method: as §1

Binder	SPOT peptide array binding signal intensity
LASNSPPVYPKRIRH	0.75

molecular target: ScHse1; test: as above
Method: as §1

Binder	SPOT peptide array binding signal intensity
LASNSPPVYPKRIRH	≤ 0

molecular target: ScLsb1; test: as above
Method: as §1

Binder	SPOT peptide array binding signal intensity
LASNSPPVYPKRIRH	46.5

molecular target: ScLsb2; test: as above
Method: as §1

Binder	SPOT peptide array binding signal intensity
LASNSPPVYPKRIRH	10

molecular target: ScLsb3; test: as above
Method: as §1

Binder	SPOT peptide array binding signal intensity
LASNSPPVYPKRIRH	1560

molecular target: ScLsb4; test: as above
Method: as §1

Binder	SPOT peptide array binding signal intensity
LASNSPPVYPKRIRH	45.5

molecular target: ScMyo3; test: as above
Method: as §1

Binder	SPOT peptide array binding signal intensity
LASNSPPVYPKRIRH	≤ 0

molecular target: ScMyo5; test: as above
Method: as §1

Binder	SPOT peptide array binding signal intensity
LASNSPPVYPKRIRH	≤ 0

molecular target: ScNbp2; test: as above
Method: as §1

Binder	SPOT peptide array binding signal intensity
LASNSPPVYPKRIRH	≤ 0

molecular target: ScPex13; test: as above
Method: as §1

Binder	SPOT peptide array binding signal intensity
LASNSPPVYPKRIRH	56.5

molecular target: ScRvs167; test: as above
Method: as §1

Binder	SPOT peptide array binding signal intensity
LASNSPPVYPKRIRH	7.67

molecular target: ScSho1; test: as above
Method: as §1

Binder	SPOT peptide array binding signal intensity
LASNSPPVYPKRIRH	27.5

molecular target: ScSla1-D1-D2; test: as above
Method: as §1

Binder	SPOT peptide array binding signal intensity
LASNSPPVYPKRIRH	11

molecular target: ScSla1-D3; test: as above
Method: as §1

Binder	SPOT peptide array binding signal intensity
LASNSPPVYPKRIRH	≤ 0

molecular target: SpAbp1-D1; test: as above
Method: as §1

Binder	SPOT peptide array binding signal intensity
LASNSPPVYPKRIRH	18.5

molecular target: SpBbc1; test: as above
Method: as §1

Binder	SPOT peptide array binding signal intensity
LASNSPPVYPKRIRH	≤ 0

molecular target: SpBzz1-D1; test: as above
Method: as §1

Binder	SPOT peptide array binding signal intensity
LASNSPPVYPKRIRH	248

molecular target: SpBzz1-D2; test: as above
Method: as §1

Binder	SPOT peptide array binding signal intensity
LASNSPPVYPKRIRH	≤ 0

molecular target: SpCyk3; test: as above
Method: as §1

Binder	SPOT peptide array binding signal intensity
LASNSPPVYPKRIRH	≤ 0

molecular target: SpHof1; test: as above
Method: as §1

Binder	SPOT peptide array binding signal intensity
LASNSPPVYPKRIRH	1.5

molecular target: SpHof1-2; test: as above
Method: as §1

Binder	SPOT peptide array binding signal intensity
LASNSPPVYPKRIRH	1

molecular target: SpHof1-3; test: as above
Method: as §1

Binder	SPOT peptide array binding signal intensity
LASNSPPVYPKRIRH	2.75

molecular target: SpHse1; test: as above
Method: as §1

Binder	SPOT peptide array binding signal intensity
LASNSPPVYPKRIRH	≤ 0

molecular target: SpLsb1; test: as above
Method: as §1

Binder	SPOT peptide array binding signal intensity
LASNSPPVYPKRIRH	257

molecular target: SpLsb4; test: as above
Method: as §1

Binder	SPOT peptide array binding signal intensity
LASNSPPVYPKRIRH	1810

molecular target: SpMyo1; test: as above
Method: as §1

Binder	SPOT peptide array binding signal intensity
LASNSPPVYPKRIRH	≤ 0

molecular target: SpNbp2; test: as above
Method: as §1

Binder	SPOT peptide array binding signal intensity
LASNSPPVYPKRIRH	0.5

molecular target: SpPex13; test: as above
Method: as §1

Binder	SPOT peptide array binding signal intensity
LASNSPPVYPKRIRH	≤ 0

molecular target: SpRvs167; test: as above
Method: as §1

Binder	SPOT peptide array binding signal intensity
LASNSPPVYPKRIRH	3.5

molecular target: SpSla1-D1-D2; test: as above
Method: as §1

Binder	SPOT peptide array binding signal intensity
LASNSPPVYPKRIRH	≤ 0

molecular target: SpSla1-D3; test: as above
Method: as §1

Binder	SPOT peptide array binding signal intensity
LASNSPPVYPKRIRH	≤ 0

— the supplement of paper PMC4466140
